Test [1] is described as follows: qHTS assay for small molecule agonists of the p53 signaling pathway (AID 651631; calls by dose curve; further: nearly all actives have a fitted effect of over 15% in size; further: potency means the concentration at half of the fitted maximal effect). A digest of the protocol: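 HCT-116 cells carrying a stable p53 response element–beta-lactamase reporter were plated, rested 5 h at 37 °C, then exposed to compound in DMSO for 16 h at 37 °C; reporter activity was read as FRET substrate fluorescence after 2 h at room temperature.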
Background: In qHTS, concentration-response curves come from the screen itself.

A short description of test [2]: qHTS assay for small molecules that induce genotoxicity in human embryonic kidney cells expressing luciferase-tagged ATAD5 (AID 651632). Further: nearly all actives have a fitted effect of over 15% in size. A digest of the protocol: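 Luminescence read-out: after 16 hr compound exposure at 37C, ATAD5-luciferase HEK293T cells received Amplite, 30 min RT, then CCD imaging. A rise in signal marks genotoxic stress.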
Test [3] in a line: qHTS assay for small molecule agonists of the p53 signaling pathway - cell viability (AID 651633; calls by dose curve; further: nearly all actives have a fitted effect of over 30% in size). A digest of the protocol:
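p53RE-bla cells, seeded at 4,000 per well and rested 5 h at 37 C/5% CO2, received compounds in DMSO for 16 h at 37 C. CellTiter-Glo was then added, and luminescence was read after 30 min at room temperature to gauge cytotoxicity.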

A short description of test [4]: qHTS assay for small molecules that induce genotoxicity in human embryonic kidney cells expressing luciferase-tagged ATAD5 - cell viability (AID 651634; calls by dose curve; further: nearly all actives have a fitted effect of over 25% in size). A digest of the protocol:
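HEK293T ATAD5-luc cells, 2,000/well; compound 15.5 hr, 37C/5% CO2; CellTiter-Fluor 30 min, 37C; fluorescence read.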

Test [5] can be described thus: qHTS assay for small molecule disruptors of the mitochondrial membrane potential - cell viability (AID 720634; calls by dose curve;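 further: human HepG2 liver cancer cells; nearly all actives have a fitted effect of over 20% in size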). Summed up: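 Luminescence from CellTiter-Glo (ATP content) gave viability in HepG2 cells, read in the same wells as the MMP dye assay after 1 hr compound exposure at 37 C.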
A short description of test [6]: qHTS assay for small molecule disruptors of the mitochondrial membrane potential (AID 720635). Summed up: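 HepG2 cells (2,000/well) attached overnight at 37C, then took compound for 1 hr at 37C, 5% CO2. Mito-MPS dye was added for 30 min; fluorescence was read at 490/535 nm (monomers) and 540/590 nm (aggregates).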
A short description of test [7]: qHTS assay to test for compound auto fluorescence at 590 nm (red) in HepG2 cells (AID 720674). A digest of the protocol: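 Intrinsic compound fluorescence in the red window (Ex/Em 540/590 nm) is measured in attached HepG2 cells exposed for 1 hr, DMSO vehicle as baseline, benchmarked to Rose Bengal sodium.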
Test [8] is described as follows: qHTS assay to test for compound auto fluorescence at 535 nm (green) in HepG2 cells (AID 720675).
Test [9] can be described thus: qHTS assay to test for compound auto fluorescence at 460 nm (blue) in HEK293 cells (AID 720678). Summed up: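 Measured: blue fluorescence (Ex 405/Em 460 nm) of compound-treated HEK293 cells, incubated overnight at 37C with 5% CO2 and scaled to triamterene equivalents.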
Test [10] can be described thus: qHTS assay to test for compound auto fluorescence at 590 nm (red) in HEK293 cells (AID 720679). A digest of the protocol:
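Using HEK293 cells at 2,000 per well, the screen added 23 nL of each compound after cell attachment and incubated overnight (37C, 5% CO2). The plate reader then captured red-label fluorescence, Ex/Em 540/590nm.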

The nature of test [11]: qHTS assay to test for compound auto fluorescence at 535 nm (green) in HEK293 cells (AID 720680).
The nature of test [12]: qHTS assay to test for compound auto fluorescence at 460 nm (blue) in HEK293 cell free culture (AID 720681). Summed up: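 Test compounds were pinned into cell-free culture medium (DMEM with 10% FBS) and fluorescence was read directly at Ex/Em 405/460 nm. Signals were expressed as fluorescence equivalents of triamterene, with DMSO vehicle as control.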
Test [13] can be described thus: qHTS assay to test for compound auto fluorescence at 535 nm (green) in HEK293 cell free culture (AID 720682). Summed up: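 Read-out: 485/535 nm fluorescence intensity, calibrated against fluorescein. Medium only (DMEM + 10% FBS, no cells); test compound or DMSO vehicle added by pintool before plate reading.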
Test [14] in a line: qHTS assay to test for compound auto fluorescence at 590 nm (red) in HEK293 cell free culture (AID 720683). A digest of the protocol: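 Tox21 10K library compounds were pinned into cell-free DMEM with 10% FBS and fluorescence was read at excitation 540 nm. Activity is expressed as Rose Bengal sodium equivalency.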
A short description of test [15]: qHTS assay to test for compound auto fluorescence at 590 nm (red) in HepG2 cell free culture (AID 720684). A digest of the protocol: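 Readout: intrinsic compound fluorescence at 590 nm emission after 540 nm excitation, scaled to Rose Bengal sodium. Matrix was cell-free MEM with 10% FBS; DMSO vehicle wells served as control.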
Test [16] is described as follows: qHTS assay to test for compound auto fluorescence at 460 nm (blue) in HepG2 cell free culture (AID 720685). A digest of the protocol:
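Cell-free plates of MEM plus 10% FBS received 23 nL compound or DMSO vehicle; blue-channel (405/460 nm) intensity scored against triamterene as reference fluorophore.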

A short description of test [17]: qHTS assay to test for compound auto fluorescence at 535 nm (green) in HepG2 cell free culture (AID 720686).
The nature of test [18]: qHTS assay to test for compound auto fluorescence at 460 nm (blue) in HepG2 cells (AID 720687). Summed up:
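Cells (2,000/well in MEM with 10% FBS) attached overnight at 37 C, then were exposed to compound or DMSO for 1 hr at 37 C, 5% CO2. Fluorescence read at Ex/Em 405/460 nm, expressed as triamterene-equivalent signal.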

Test [19] concerns the target Glucocorticoid receptor (Homo sapiens) (UniProt P04150). As to the kind of experiment: qHTS assay to identify small molecule agonists of the glucocorticoid receptor (GR) signaling pathway (AID 720691; active means well fitted activation curve with a large enough effect in the signal ratio in the repeat runs, not every such curve was filed as active; the % refers to the signal ratio). The following applies: GR-bla HeLa, beta-lactamase reporter ratio, 18 h; activation: at 62.4 µM (top of the series). Summed up: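 HeLa GR-bla reporter line; cells pre-incubated 4 h, compound in DMSO 18 h at 37 C; LiveBLAzer B/G FRET substrate 2 h RT; fluorescence intensity read-out.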

The target is the same in test [20]. As to the kind of experiment: qHTS assay to identify small molecule antagonists of the glucocorticoid receptor (GR) signaling pathway (AID 720692; active means well fitted inhibition curve with a large enough effect in the signal ratio in the repeat runs, not every such curve was filed as active; the % refers to the signal ratio). Summed up: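 Read-out: beta-lactamase FRET substrate fluorescence, 2 h at room temperature, in HeLa cells stably carrying a GRE-driven bla reporter. Compounds were co-incubated with 5 nM dexamethasone agonist (final) for 18 h at 37 C.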

Records with an inconclusive call do not appear. The source made the active and inactive calls. Unless noted, the call rests on the fitted dose curve; in most records, active means well fitted curve in the direction sought with a large enough effect in the repeat runs; inconclusive means weak or mixed curves; inactive means no such curve, though single readings can be large; an effect the other way counts as inactive or inconclusive.

Sequence of Glucocorticoid receptor (Homo sapiens) (P04150 whole entry, looked up): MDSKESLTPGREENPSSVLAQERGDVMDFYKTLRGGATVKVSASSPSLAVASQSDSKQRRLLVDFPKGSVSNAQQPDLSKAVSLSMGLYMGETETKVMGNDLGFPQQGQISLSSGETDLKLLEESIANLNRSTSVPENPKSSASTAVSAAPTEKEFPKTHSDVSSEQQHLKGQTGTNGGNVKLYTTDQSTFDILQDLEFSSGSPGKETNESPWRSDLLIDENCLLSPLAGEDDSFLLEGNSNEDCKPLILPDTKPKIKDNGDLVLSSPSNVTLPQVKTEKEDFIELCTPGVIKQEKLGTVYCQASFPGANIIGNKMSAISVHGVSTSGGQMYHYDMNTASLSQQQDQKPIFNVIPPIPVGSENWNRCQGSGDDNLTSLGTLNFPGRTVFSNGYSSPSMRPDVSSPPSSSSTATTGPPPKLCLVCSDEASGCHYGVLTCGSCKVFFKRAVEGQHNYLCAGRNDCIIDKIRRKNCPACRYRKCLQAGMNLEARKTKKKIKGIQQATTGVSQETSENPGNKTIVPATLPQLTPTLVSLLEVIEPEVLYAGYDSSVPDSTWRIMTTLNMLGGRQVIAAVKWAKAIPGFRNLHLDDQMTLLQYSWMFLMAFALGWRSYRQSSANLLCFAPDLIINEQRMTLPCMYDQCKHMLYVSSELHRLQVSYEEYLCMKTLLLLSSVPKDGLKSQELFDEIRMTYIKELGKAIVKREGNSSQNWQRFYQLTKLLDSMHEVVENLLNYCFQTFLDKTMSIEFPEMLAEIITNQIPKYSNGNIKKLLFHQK

For `O=C(O)COc1ccccc1/C=N/NC(=O)c1ccncc1`, the Potency result in test [1], in test [2], in test [3], in [4], in [5] and in [6] was “inactive” in each case. The Potency entry in test [8], in test [9], in test [12], in [16], in [17] and in test [18] was “inactive” in each case. Moreover, the molecule was called inactive in test [7], in test [10], in [11], in test [13], in test [14] and in [15].

Turning to `CC1(C)S[C@@H]2[C@H](N3C(=O)C(c4ccccc4)NC3(C)C)C(=O)N2[C@H]1C(=O)O` (stereo partly specified), the Potency result in test [1], in [2], in test [3], in [4], in [5] and in test [6] was “inactive” each time. Also, the Potency result in test [8], in test [9], in [12], in test [16], in test [17] and in test [18] was “inactive” in each case. Moreover, the molecule was called inactive in test [7], in test [10], in test [11], in test [13], in [14] and in test [15].

On to `NCC1CCC(C(=O)O)CC1` (stereo unspecified), for which the Potency entry in [1], in [2], in test [3], in [4], in test [5] and in test [6] was “inactive” each time. The Potency entry in test [8], in [9], in [12], in test [16], in [17] and in test [18] was “inactive” throughout. Besides, the molecule was classed as inactive in test [7], in test [10], in [11], in test [13], in [14] and in [15].

For `CCC1OC(=O)C[C@@H](O)[C@H](C)[C@@H](O[C@@H]2O[C@H](C)C[C@H](N(C)C)[C@H]2O)[C@@H](CC=O)C[C@@H](C)C(=O)/C=C/[C@]2(C)OC2C1C` (stereo partly specified), the Potency in test [1] was 29.8 µM (active). Further, the Potency result in test [2], in test [3], in test [4], in test [5], in test [6] and in [8] was “inactive” in each case. The Potency entry in test [9], in [12], in [16], in test [17] and in test [18] was “inactive” in each case. Moreover, the outcome in [7], in [10], in test [11], in test [13], in [14] and in test [15] was inactive.

As to `O=P(O)(O)C(O)(Cn1ccnc1)P(=O)(O)O`, the Potency entry in test [1], in test [2], in test [3], in [4], in test [5] and in test [6] was “inactive” each time. For the same molecule, the Potency entry in test [8], in [9], in [12], in test [16], in test [17] and in test [18] was “inactive” throughout. Further, the Potency entry in test [19] is “inactive”. Further, the outcome in [7], in test [10], in test [11], in [13], in [14] and in test [15] was inactive.

In the case of `NCCCC(=O)O`, the Potency entry in [1], in test [2], in test [3], in test [4], in [5] and in [6] was “inactive” throughout. For the same molecule, the Potency result in test [8], in test [9], in test [12], in [16], in test [17] and in [18] was “inactive” each time. Besides, the Potency entry in test [19] and in test [20] was “inactive” throughout. Also, the molecule was called inactive in test [7], in test [10], in [11], in test [13], in test [14] and in test [15].

(Values after PubChem BioAssay (Tox21).)
